The text below walks through data of PubChem BioAssay AID588689 (Southern Research Specialized Biocontainment Screening …, 2011).

The whole screen tested about 340,000 compounds, of which about 1,000 (0.29%) were called active. No stated cut-off is given here; in the data, inconclusive means inhibition above about 29% without an active follow-up result; inactive means below that. Only a sample is shown. Measured potencies and affinities stand elsewhere.

This assay addresses Genome polyprotein (Dengue virus type 2 (strain 16681-PDK53)) (UniProt P29991). Put plainly: Dengue-2 NS5 methyltransferase inhibitors, primary screen, biochemical, confirmation dose response (AID 588689). The settings on record: Dengue-2 NS5 methyltransferase capping enzyme assay, at 25 µM, stronger effect = higher value.
The mark [1] stands for this setting: measured here: pilot screen replicate inhibition.

As for `CCOc1cc(C(=O)O)cc(Cl)c1OCC#N`, the inhibition (in general, the change of the read-out against control, counted positive when it falls) was -2.72% (inactive).
`CCOc1cc(C=O)cc(Cl)c1OCC(N)=O`: the inhibition was -2.73% (inactive).
Same read-out and setting: then `O=c1[nH]c2ccc(S(=O)(=O)N3CCN(Cc4ccccc4)CC3)cc2[nH]c1=O`, with -2.74% (inactive); and `CC(=O)Nc1ccc(-c2csc(NC(=O)C3CCN(S(=O)(=O)c4cccs4)CC3)n2)cc1`, with -5.78% (inactive).
Consider `Cc1ccc(N2C(=O)c3ccccc3C2=O)cc1C`, for which the inhibition is -5.39% (inactive).
In the case of `Cc1ccc(N2C(=O)c3ccc(C(=O)O)cc3C2=O)cc1C`, the inhibition was 9.14% (inactive).
The same measure, in the same setting: with `COC(=O)c1c(C(=O)OC)c(-c2ccccc2)n2c1CCC2` the figure was 1.6% (inactive); with `O=C(O)/C(=C\c1ccc(Cl)c([N+](=O)[O-])c1)c1ccc(S(=O)(=O)N2CCCC2)s1`, 0.37% (inactive).
As to `O=C(O)/C(=C/c1ccc(Cl)c([N+](=O)[O-])c1)c1ccc(S(=O)(=O)N2CCCCC2)s1`, the inhibition was 15.9% (inactive).
Take `O=C(CN1C(=O)C2CCCCC2C1=O)OCC(=O)c1ccc(Cl)s1` (stereo unspecified): the inhibition was -7.27% (inactive).
Same read-out and setting: with `O=S(=O)(c1ccc(=S)[nH]c1)N1CCOCC1` the figure was -8.4% (inactive).
`COC(=O)c1cccc(NC(=O)C2CCCN2C(=O)c2cccs2)c1` (stereo unspecified): the inhibition is -0.73% (inactive).
For `Cc1cc(C(=O)N/N=C2/CC(C)CC(C)(C)C2)c(C)o1` (stereo unspecified), the inhibition was -5.92% (inactive).
For the molecule `CC1(C)CC(=O)C2=C(C1)c1c(ccc3ccccc13)NC2c1ccco1` (stereo unspecified), the inhibition was -4.19% (inactive).
Regarding `CC1(C)CC(=O)C2=C(C1)c1c(ccc3ccccc13)NC2c1ccc(C(=O)O)cc1` (stereo unspecified), the inhibition was 2.04% (inactive).
Turning to `COc1ccc(S(=O)(=O)N2CCN(c3ccccc3OC)CC2)cc1C(=O)N1CCCCC1`, the inhibition is -9.14% (inactive).
`O=C(COc1ccc(Br)cc1)NNC(=S)NC(=O)c1ccccc1[N+](=O)[O-]`: the inhibition was 10.8% (inactive).
As for `Cc1ccccc1OCC(=O)NNC(=S)NC(=O)c1ccccc1[N+](=O)[O-]`, the inhibition was -8.89% (inactive).
Take `Cc1ccsc1CN(C)Cc1nc(C2CC2)no1`: the inhibition was 1.78% (inactive).
As to `CCOc1ccc(C=NNc2ccc(S(=O)(=O)Nc3ccccc3C(=O)O)cc2[N+](=O)[O-])cc1OC`, the inhibition is 7.77% (inactive).
The same measure, in the same setting: with `CCOc1cccc(C=NNc2ccc(S(=O)(=O)Nc3ccccc3C(=O)O)cc2[N+](=O)[O-])c1O` the figure was 9.55% (inactive); with `COc1ccccc1NS(=O)(=O)c1ccc(N/N=C/c2c(C)nn(-c3ccccc3)c2N2CCCC2)c([N+](=O)[O-])c1`, 0.96% (inactive).
For the molecule `CSc1ccc(C=NNc2ccc(S(=O)(=O)Nc3ccccc3C(=O)O)cc2[N+](=O)[O-])cc1`, the inhibition was 18.3% (inactive).
As for `CCN(Cc1ccccc1)C(=O)c1ccc(C(=O)N(CC)Cc2ccccc2)cc1`, the inhibition was -1.55% (inactive).
Same read-out and setting: with `CCc1nc(SCc2ccccc2)n[nH]1` the figure was 8.1% (inactive).
For `Cc1cc(C(F)(F)F)c(C#N)c(SCC(=O)NC(C)(C)C)n1`, the inhibition is -2.7% (inactive). The inhibition under setting [1] came to 4.83%.
On to `COc1cccc(O)c1CN1CCC(n2nccc2NC(=O)c2ccc3c(c2)OCO3)CC1`, for which the inhibition is -3.24% (inactive).
Same read-out and setting: with `CCCCSc1n[nH]c(N)n1` the figure was -2.73% (inactive); with `COc1cccc(NC(=O)Cc2nnc(SCC(=O)NC3=NCCS3)n2C)c1`, -1.78% (inactive); with `CCOc1cc(C(=O)N2CCN=C2SC)cc(OCC)c1OCC`, -0.73% (inactive).
Still for that read-out and setting: then `CCCCCCN1C[C@H](n2cc(C3CC3)nn2)[C@@H](O)C[C@@H]1c1ccc(C)cc1`, with 0% (inactive).
On to `COc1ccc(NC2=NCCC(=O)N2Cc2cccs2)cc1`, for which the inhibition is 3.14% (inactive).
`CN(C)/N=C/c1c(O)ccc2ccccc12`: the inhibition is 10.4% (inactive).
`OCC(CO)(CO)N=Cc1c(O)ccc2ccccc12`: the inhibition was 24.8% (inactive).
For `COc1ccc(NC(=O)/C=C/c2ccccc2)c([N+](=O)[O-])c1`, the inhibition is -2.2% (inactive).
On to `CC(=O)N1c2ccccc2NC2=C(C(=O)CCC2)C1c1ccco1` (stereo unspecified), for which the inhibition was 9.11% (inactive).
Same read-out and setting: then `O/N=C/c1cc(Br)ccc1OCc1ccc(F)cc1`, with -7.14% (inactive).
For `O=C(O)CCN1C(=O)/C(=C\c2ccc(OCc3ccccc3)c(OCc3ccccc3)c2)SC1=S`, the inhibition is 8.45% (inactive).
Same read-out and setting: then `Cn1cccc1/C=C1/SC(=S)N(CC(=O)O)C1=O`, with 3.63% (inactive); and `CCn1c(C)cc(/C=C2/SC(=S)N(CC(=O)O)C2=O)c1C`, with -89.8% (inactive); and `O=[N+]([O-])c1ccc(COc2ccc(Br)cc2CN2CCOCC2)cc1`, with -3.16% (inactive).
On the same count and under the same terms, then `Cn1cccc1/C=C1\SC(=S)N(CC(=O)O)C1=O`, with -7.69% (inactive); and `O=C1CCc2cc(S(=O)(=O)Nc3ccccc3)cc3c2N1CCC3`, with -5.11% (inactive).
For the molecule `CCOc1cccc(N2CCN(CCNC(=O)Nc3ccc(C)cc3)CC2)c1C`, the inhibition is -3.11% (inactive).
For the molecule `CC(C)N(C(=O)[C@H]1C[C@H](CC(=O)NCc2ccco2)C(=O)N2CCc3c([nH]c4cc(CCC(=O)N(C)C)ccc34)[C@]12C)C(C)C`, the inhibition is -2.31% (inactive). Further, the inhibition under setting [1] was 1.51%.
As to `Cc1ccc(-c2nnn(CC(=O)N(c3ccccc3F)C(C(=O)NC3CCCC3)c3ccncc3)n2)o1` (stereo unspecified), the inhibition was 5.7% (inactive).
Same read-out and setting: then `COC(=O)c1cc(COC(=O)c2nc3nccc(C)n3n2)oc1C`, with 0% (inactive); and `Clc1ccc(-c2csc(-c3ccno3)n2)cc1`, with -5.36% (inactive); and `O=[N+]([O-])c1ccc(NCCCN2CCOCC2)c([N+](=O)[O-])c1`, with -5.47% (inactive).
Same read-out and setting: then `COc1ccc(CC(=O)Nc2ccc(S(=O)(=O)Nc3cc(OC)nc(OC)n3)cc2)cc1`, with 23.3% (inactive); and `O=C(O)CCCC(=O)N1CCc2cc(S(=O)(=O)N3CCc4ccccc43)ccc21`, with -4.13% (inactive).
The same measure, in the same setting: then `O=C1CCCCC1(O)Cc1ccc2c(c1)OCO2` (stereo unspecified), with -3.89% (inactive); and `O=c1cc(-c2ccccc2)oc2cc(O)cc(O)c12`, with -12.6% (inactive); and `O=c1cc(-c2ccccc2)oc2cccc(O)c12`, with -5.07% (inactive).
As for `CC(=O)c1cc2c(cc1NC(=O)Cc1ccsc1)OCO2`, the inhibition is -0.37% (inactive).
On the same count and under the same terms, then `O=C(C1CC(c2cccc(Br)c2)=NO1)N1CCc2ccccc2C1` (stereo unspecified), with -3.92% (inactive); and `Cc1cccc(OCCn2nc(C(=O)O)c3ccccc3c2=O)c1`, with 2.68% (inactive); and `O=C(Nc1cccc2ccccc12)c1cccc([N+](=O)[O-])c1`, with -4.08% (inactive).
Regarding `O=C(O)c1cccc([N+](=O)[O-])c1C(=O)Nc1cccc2ccccc12`, the inhibition is -2.72% (inactive).
On the same count and under the same terms, then `COc1cc(CN=Cc2c(O)n(Cc3ccccc3)c(=S)[nH]c2=O)cc(OC)c1`, with 10.8% (inactive); and `COc1c(O)ccc(/C=N\NC(=O)c2ccc3c(c2)OCO3)c1[N+](=O)[O-]`, with 12.7% (inactive); and `COc1c(O)ccc(/C=N/NC(=O)c2ccc3c(c2)OCCO3)c1[N+](=O)[O-]`, with 2.38% (inactive).
Consider `O=C(c1cc(-c2ccncc2)nc2ccc(Cl)cc12)N1CCN(C(=O)C2CCCO2)CC1` (stereo unspecified), for which the inhibition is -1.35% (inactive).
In the case of `CC/C=C\C/C=C\C/C=C\CCCCCCCC(=O)O`, the inhibition was 2.2% (inactive).
With `COC1=CC(=O)C=C(OC)C1=O`, the inhibition is -8.21% (inactive).
`CN(CC(=O)Nc1ccccc1Cl)C(=O)CSc1nnc(-c2ccco2)o1`: the inhibition was -1.47% (inactive).
The same measure, in the same setting: then `CN1CCN(NC(=O)c2cc(S(=O)(=O)N3CCOCC3)c(Cl)cc2Cl)CC1`, with 1.45% (inactive).
The same measure, in the same setting: then `O=C(NC(C(=O)c1ccccc1)N1CCOCC1)c1cccs1` (stereo unspecified), with -6.21% (inactive).
As for `CCCCN1C(=O)N(CCc2ccc(F)cc2)S(=O)(=O)c2cc(C(F)(F)F)ccc21`, the inhibition is -0.33% (inactive). The inhibition under setting [1] came to 1.51%.
As for `COc1ccc2nc3ccccc3nc2c1N`, the inhibition was 40.2% (inactive).
Consider `Cc1cccc2nc3ccccc3nc12`, for which the inhibition is -0.76% (inactive).
With `NC(=O)c1ccc(=O)n(Cc2ccc(F)c(F)c2)c1`, the inhibition was -1.31% (inactive).
On to `Cc1cc(C(c2ccc(O)cc2)c2cc(C)c(O)cc2C)c(C)cc1O`, for which the inhibition was -0.79% (inactive).
For `Cc1ccc(N)cc1O`, the inhibition is -2.91% (inactive).
As for `Cc1ccc(CNC(=O)C(C(=O)NCc2ccc(C)o2)c2ncc(C(F)(F)F)cc2Cl)o1`, the inhibition was -13.8% (inactive).
Regarding `COc1ccc(Br)cc1/C=C/C(=O)NC(=S)Nc1ccc(CN2CCOCC2)cc1`, the inhibition is -10.4% (inactive).
For the molecule `COc1ccc(Br)cc1C(=O)NC(=S)Nc1ccc(Cl)c(C(=O)O)c1`, the inhibition was 4.69% (inactive).
As to `CC1(C)OC(=O)C(=NNc2ccccc2)C(=O)O1`, the inhibition is -0.73% (inactive).
With `c1ccc(NN=C2c3ccccc3-c3ccccc32)cc1`, the inhibition is -1.94% (inactive).
Still for that read-out and setting: with `COc1ccc(N(C)C(=O)c2ccc3c(c2)nnn3C)cc1` the figure was -4.51% (inactive); with `O=C(CN1CCOCC1)Nc1ccccc1NC(=O)C1CCN(c2ncccn2)CC1`, -11.3% (inactive).
For `COC(=O)[C@@]1(Cc2ccccc2)[C@H]2C(=O)N(C)C(=O)[C@H]2[C@H]2CN=C(SCc3ccc(C)cc3)N21`, the inhibition was 1.99% (inactive). Also, the inhibition under setting [1] worked out at 0.61%.
As to `Cc1csc(/C(=N/OC(=O)c2ccco2)C(N)=O)n1`, the inhibition was -32.5% (inactive).
As to `N/C(=N\OC(=O)c1ccco1)c1ccc(Br)cc1`, the inhibition is -5.29% (inactive).
On the same count and under the same terms, then `O=C(CCCOc1cccc(Br)c1)NCCOc1ccccc1`, with -4.07% (inactive); and `Cn1c(=O)c2sccc2n(CC(=O)NCCC2=CCCCC2)c1=O`, with -7.27% (inactive); and `CCN(CC)Cc1nc2c(c(=O)[nH]1)C1(CCCCC1)Cc1ccccc1-2`, with -5.55% (inactive).
`COC(=O)c1ccc(N2NC(=O)/C(=C/c3cc(OC)c(O)c(OC)c3)C2=O)cc1`: the inhibition is -24.8% (inactive).
Same read-out and setting: then `COc1ccc(NC(=O)/C(C#N)=C/c2ccc(-c3ccc(Cl)c(C(=O)O)c3)o2)cc1`, with 3.44% (inactive); and `COC(=O)c1ccc(N2NC(=O)/C(=C/c3ccc(OC)c(OC)c3)C2=O)cc1`, with 34.3% (inactive); and `O=Cc1ccc(-c2ccccc2C(=O)O)o1`, with -2.22% (inactive).
On the same count and under the same terms, then `O=C1NN(c2cccc(Br)c2)C(=O)/C1=C/c1ccc(-c2cc([N+](=O)[O-])ccc2O)o1`, with 70.1% (inactive).
